Reference: ChEMBL document CHEMBL1201862, “PubChem BioAssay data set” (2004)
Hit rate of the full screen: of about 42,000 sequences, about 3,100 (7.4%) were called active. Cut-off read from the data, not from the text of the source: active = GI50 up to about 1.1 µM and inactive = higher. The list is a sample of the results. Measured potencies and affinities stand elsewhere.

Each substance was assayed on Hs-578T.
CISPLATIN, CHEMBL11359 showed a GI50 of 4.98 µM. “[Bis(aminomethyl)tetramethylenesilane]tetrachloropaltinum(IV), CHEMBL2146189” gave a GI50 of 21.2 µM. With “[Bis(aminomethyl)dimethylsilane]tetrachloroplatinum(IV), CHEMBL2146190” the GI50 was > 100 µM. “[Bis(aminomethyl)pentamethylenesilane]dichloropaltinum(II), CHEMBL2146202” showed a GI50 of 1.18 µM. Work on “[Bis(aminomethyl)tetramethylenesilane]dichloropaltinum(II), CHEMBL2146205” yielded a GI50 of 32.4 µM. “[Bis(aminomethyl)pentamethylenesilane]tetrachloropaltinum(IV), CHEMBL2146204” gave a GI50 of 28.8 µM.
